# Shown is part of a subset that was picked to be rich in the strongest signals.
# Key:
# Assay in all cases: glycan array binding signal (z-score within array); higher = stronger binding
# Conditions in all cases: glycan notation: IUPAC condensed, linker removed
# [1] = molecular target: Fuc(a1-2)Gal(b1-4)GlcNAc(b1-2)Man(a1-3)[Fuc(a1-2)Gal(b1-4)GlcNAc(b1-2)Man(a1-6)]Man(b1-4)GlcNAc(b1-4)GlcNAc
# Procedure, shortened: (§1)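 Glycan array data came from 3228 arrays in the Consortium for Functional Glycomics database, and only arrays with an available protein sequence were kept. Glycan names were put into IUPAC-condensed notation, and columns mapping to the same glycan were averaged. The binding signal is a within-array Z-score, averaged across arrays of one protein sequence run at different concentrations or buffers and across linkers. A negative Z-score can be read as non-binding.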
# [2] = molecular target: Fuc(a1-2)Gal6S(b1-4)Glc6S
# Procedure, shortened: as §1
# [3] = molecular target: Fuc(a1-2)[Gal(a1-4)]Gal(b1-4)GlcNAc
# Procedure, shortened: as §1
# [4] = molecular target: Fuc(a1-3)[Gal3S(b1-4)]Glc6S
# Procedure, shortened: as §1
# [5] = molecular target: Fuc(a1-3)[Gal3S(b1-4)]GlcNAc6S
# Procedure, shortened: as §1
# [6] = molecular target: Fuc(a1-3)[GalNAc(b1-4)]GlcNAc
# Procedure, shortened: as §1
# Fuc(a1-4)GlcNAc = molecular target: Fuc(a1-4)GlcNAc
# Procedure, shortened: as §1
# [7] = molecular target: Gal(a1-3)Gal(b1-4)[Fuc(a1-3)]GlcNAc
# Procedure, shortened: as §1
# Gal(b1-3)Gal = molecular target: Gal(b1-3)Gal
# Procedure, shortened: as §1
# [8] = molecular target: Gal(b1-3)GalNAc(b1-4)Gal(b1-4)Glc
# Procedure, shortened: as §1
# [9] = molecular target: Gal(b1-3)GlcNAc(b1-2)Man(a1-3)[Gal(b1-3)GlcNAc(b1-2)Man(a1-6)]Man(b1-4)GlcNAc(b1-4)[Fuc(a1-6)]GlcNAc
# Procedure, shortened: as §1
# [10] = molecular target: Gal(b1-3)GlcNAc(b1-3)Gal(b1-4)Glc
# Procedure, shortened: as §1
# [11] = molecular target: Gal(b1-3)[Fuc(a1-4)]GlcNAc(b1-3)Gal(b1-4)GlcNAc
# Procedure, shortened: as §1
# [12] = molecular target: Gal(b1-4)GalNAc(a1-3)[Fuc(a1-2)]Gal(b1-4)GlcNAc
# Procedure, shortened: as §1
# [13] = molecular target: Gal(b1-4)GlcNAc(b1-6)Gal(b1-4)GlcNAc
# Procedure, shortened: as §1
# Gal3S(b1-3)GlcNAc = molecular target: Gal3S(b1-3)GlcNAc
# Procedure, shortened: as §1
# Gal3S(b1-4)Glc6S = molecular target: Gal3S(b1-4)Glc6S
# Procedure, shortened: as §1
# [14] = molecular target: Gal3S(b1-4)[Fuc(a1-3)]Glc
# Procedure, shortened: as §1
# Gal3S4S(b1-4)GlcNAc = molecular target: Gal3S4S(b1-4)GlcNAc
# Procedure, shortened: as §1
# Gal3S6S(b1-4)GlcNAc6S = molecular target: Gal3S6S(b1-4)GlcNAc6S
# Procedure, shortened: as §1
# Glc(a1-4)Glc = molecular target: Glc(a1-4)Glc
# Procedure, shortened: as §1
# Glc(a1-6)Glc(a1-6)Glc = molecular target: Glc(a1-6)Glc(a1-6)Glc
# Procedure, shortened: as §1
# GlcA(b1-3)Gal = molecular target: GlcA(b1-3)Gal
# Procedure, shortened: as §1
# [15] = molecular target: GlcNAc(b1-3)Gal(b1-4)GlcNAc(b1-3)Gal(b1-4)GlcNAc
# Procedure, shortened: as §1
# GlcNAc(b1-4)GlcNAc = molecular target: GlcNAc(b1-4)GlcNAc
# Procedure, shortened: as §1
# [16] = molecular target: GlcNAc(b1-4)GlcNAc(b1-4)GlcNAc
# Procedure, shortened: as §1
# [17] = molecular target: GlcNAc(b1-6)Gal(b1-4)GlcNAc
# Procedure, shortened: as §1
# [18] = molecular target: Man(a1-2)Man(a1-2)Man(a1-6)[Man(a1-3)]Man
# Procedure, shortened: as §1
# [19] = molecular target: Neu5Ac(a2-3)Gal(b1-3)GalNAc
# Procedure, shortened: as §1
# [20] = molecular target: Neu5Ac(a2-3)Gal(b1-3)GalNAc(b1-4)[Neu5Ac(a2-3)]Gal(b1-4)Glc
# Procedure, shortened: as §1
# [21] = molecular target: Neu5Ac(a2-3)Gal(b1-3)GalNAc6S
# Procedure, shortened: as §1
# [22] = molecular target: Neu5Ac(a2-3)Gal(b1-3)GlcNAc
# Procedure, shortened: as §1
# [23] = molecular target: Neu5Ac(a2-3)Gal(b1-3)[Fuc(a1-4)]GlcNAc(b1-3)Gal(b1-3)[Fuc(a1-4)]GlcNAc
# Procedure, shortened: as §1
# [24] = molecular target: Neu5Ac(a2-3)Gal(b1-4)GlcNAc(b1-2)Man(a1-3)[Neu5Ac(a2-6)Gal(b1-4)GlcNAc(b1-2)Man(a1-6)]Man(b1-4)GlcNAc(b1-4)GlcNAc
# Procedure, shortened: as §1
# Neu5Ac(a2-6)Gal(b1-4)Glc = molecular target: Neu5Ac(a2-6)Gal(b1-4)Glc
# Procedure, shortened: as §1
# [25] = molecular target: Neu5Ac(a2-6)Gal(b1-4)GlcNAc(b1-2)Man(a1-3)[GlcNAc(b1-2)Man(b1-4)GlcNAc(b1-2)Man(a1-6)]Man(b1-4)GlcNAc(b1-4)GlcNAc
# Procedure, shortened: as §1
# [26] = molecular target: Neu5Ac(a2-6)Gal(b1-4)GlcNAc(b1-2)Man(a1-3)[Man(a1-6)]Man(b1-4)GlcNAc(b1-4)GlcNAc
# Procedure, shortened: as §1
# [27] = molecular target: Neu5Ac(a2-6)Gal(b1-4)GlcNAc(b1-3)Gal(b1-4)GlcNAc
# Procedure, shortened: as §1
# [28] = molecular target: Neu5Ac(a2-8)Neu5Ac(a2-3)[GalNAc(b1-4)]Gal(b1-4)Glc
# Procedure, shortened: as §1
# Neu5Gc(a2-3)Gal(b1-4)Glc = molecular target: Neu5Gc(a2-3)Gal(b1-4)Glc
# Procedure, shortened: as §1
binder,measurement,setting,value
"GIINTLQKYYCRVRGGRCAVLSCLPKEEQIGKCSTRGRKCCRRKK [Beta-Defensin 3 (Homo sapiens), P81534]",glycan array binding signal (z-score),[1],-0.692
same,glycan array binding signal (z-score),[2],5.67
same,glycan array binding signal (z-score),[3],-0.449
same,glycan array binding signal (z-score),[4],3.57
same,glycan array binding signal (z-score),[5],8.21
same,glycan array binding signal (z-score),[6],-0.467
same,glycan array binding signal (z-score),Fuc(a1-4)GlcNAc,-0.369
same,glycan array binding signal (z-score),[7],-0.233
same,glycan array binding signal (z-score),Gal(b1-3)Gal,0.134
same,glycan array binding signal (z-score),[8],-0.315
same,glycan array binding signal (z-score),[9],-0.62
same,glycan array binding signal (z-score),[10],-0.348
same,glycan array binding signal (z-score),[11],-0.493
same,glycan array binding signal (z-score),[12],-0.395
same,glycan array binding signal (z-score),[13],-0.485
same,glycan array binding signal (z-score),Gal3S(b1-3)GlcNAc,0.98
same,glycan array binding signal (z-score),Gal3S(b1-4)Glc6S,4.37
same,glycan array binding signal (z-score),[14],0.062
same,glycan array binding signal (z-score),Gal3S4S(b1-4)GlcNAc,4.31
same,glycan array binding signal (z-score),Gal3S6S(b1-4)GlcNAc6S,3.11
same,glycan array binding signal (z-score),Glc(a1-4)Glc,0.053
same,glycan array binding signal (z-score),Glc(a1-6)Glc(a1-6)Glc,-0.18
same,glycan array binding signal (z-score),GlcA(b1-3)Gal,1.72
same,glycan array binding signal (z-score),[15],-0.356
same,glycan array binding signal (z-score),GlcNAc(b1-4)GlcNAc,-0.569
same,glycan array binding signal (z-score),[16],-0.463
same,glycan array binding signal (z-score),[17],-0.369
same,glycan array binding signal (z-score),[18],-0.442
same,glycan array binding signal (z-score),[19],-0.221
same,glycan array binding signal (z-score),[20],-0.555
same,glycan array binding signal (z-score),[21],1.18
same,glycan array binding signal (z-score),[22],-0.304
same,glycan array binding signal (z-score),[23],-0.364
same,glycan array binding signal (z-score),[24],-0.484
same,glycan array binding signal (z-score),Neu5Ac(a2-6)Gal(b1-4)Glc,-0.294
same,glycan array binding signal (z-score),[25],-0.583
same,glycan array binding signal (z-score),[26],-0.313
same,glycan array binding signal (z-score),[27],-0.64
same,glycan array binding signal (z-score),[28],-0.591
same,glycan array binding signal (z-score),Neu5Gc(a2-3)Gal(b1-4)Glc,-0.025
